Test results as given in PubChem BioAssay (NCATS).
Results filed as inconclusive are left out. The source made the active and inactive calls. Unless noted, calls follow the shape of the dose curve; as a rule, active = well fitted curve in the direction sought with a large enough effect; inconclusive = small, poorly fitted or top-dose-only effect, or another doubt; inactive = no such curve, though single readings can be large; an effect the other way counts as inactive or inconclusive.

Legend:
[1] = target: Rap guanine nucleotide exchange factor 3 (Homo sapiens) (UniProt O95398); experiment: Confirmatory qHTS for antagonist of cAMP-regulated guanine nucleotide exchange factor 3 (EPAC1) (AID 1645880); settings: EPAC1 Rap1B-BODIPY-GDP exchange, fluorescence; activity, negative = inhibition: at 115 µM (top of the series);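 also: plate controls were DMSO only for no effect and full effect of the ATA control for full effect; nearly all actives have a fitted effect of over 55% in size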
Chain of Rap guanine nucleotide exchange factor 3 (Homo sapiens) (O95398 whole entry, looked up): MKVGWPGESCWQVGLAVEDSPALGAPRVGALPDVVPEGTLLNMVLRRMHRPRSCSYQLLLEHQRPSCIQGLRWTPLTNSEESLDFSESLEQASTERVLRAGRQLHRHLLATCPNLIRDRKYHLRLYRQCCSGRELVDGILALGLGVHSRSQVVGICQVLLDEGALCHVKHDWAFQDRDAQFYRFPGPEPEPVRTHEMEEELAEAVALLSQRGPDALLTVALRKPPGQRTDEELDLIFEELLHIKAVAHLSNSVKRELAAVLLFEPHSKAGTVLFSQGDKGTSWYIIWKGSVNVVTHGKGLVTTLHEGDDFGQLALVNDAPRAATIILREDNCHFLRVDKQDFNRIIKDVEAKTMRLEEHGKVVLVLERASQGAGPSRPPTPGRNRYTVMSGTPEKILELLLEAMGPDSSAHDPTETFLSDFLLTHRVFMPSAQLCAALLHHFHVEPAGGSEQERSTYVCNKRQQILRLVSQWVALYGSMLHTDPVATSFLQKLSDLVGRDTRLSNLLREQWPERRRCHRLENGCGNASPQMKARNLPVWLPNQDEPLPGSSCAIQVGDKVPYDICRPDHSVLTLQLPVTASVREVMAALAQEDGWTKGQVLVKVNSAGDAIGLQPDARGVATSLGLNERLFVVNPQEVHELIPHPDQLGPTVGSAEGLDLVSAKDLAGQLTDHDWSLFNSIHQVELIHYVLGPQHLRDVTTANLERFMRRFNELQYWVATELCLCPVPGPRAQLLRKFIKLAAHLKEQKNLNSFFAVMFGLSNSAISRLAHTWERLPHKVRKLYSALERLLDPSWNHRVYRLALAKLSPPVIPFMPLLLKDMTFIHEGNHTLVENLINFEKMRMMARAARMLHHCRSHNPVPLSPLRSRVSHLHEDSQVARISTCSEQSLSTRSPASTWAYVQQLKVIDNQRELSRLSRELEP
How it was run: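 Released BODIPY-GDP fluoresces less than Rap1-bound BODIPY-GDP; the signal is followed at 480/540 nm at 5-min intervals over 30 min, after 5 min at room temperature. Reactions contain 100 nM EPAC1, 250 nM RAP1B-BODIPY-GDP and 50 uM GDP; results are normalized to ATA and DMSO.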

[2] = target: Rap guanine nucleotide exchange factor 3 (Homo sapiens) (UniProt O95398); experiment: Confirmatory qHTS for agonist of cAMP-regulated guanine nucleotide exchange factor 3 (EPAC1) (AID 1645881);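 also: EPAC1 catalysed release of BODIPY-GDP from Rap1B seen as fluorescence loss; 100% = effect of cAMP agonist control; nearly all actives have a fitted effect of over 75% in size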
[3] = target: Rap guanine nucleotide exchange factor 4 (Homo sapiens) (UniProt Q8WZA2); experiment: Confirmatory qHTS for agonist of cAMP-regulated guanine nucleotide exchange factor 4 (EPAC2) (AID 1645884);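 also: nucleotide exchange releases bodipy-GDP from Rap1 and this lowers its fluorescence; % is scaled to controls: 0 for no effect and ±100 for the full control effect; nearly all actives have a fitted effect of over 65% in size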
Chain of Rap guanine nucleotide exchange factor 4 (Homo sapiens) (Q8WZA2 whole entry, looked up): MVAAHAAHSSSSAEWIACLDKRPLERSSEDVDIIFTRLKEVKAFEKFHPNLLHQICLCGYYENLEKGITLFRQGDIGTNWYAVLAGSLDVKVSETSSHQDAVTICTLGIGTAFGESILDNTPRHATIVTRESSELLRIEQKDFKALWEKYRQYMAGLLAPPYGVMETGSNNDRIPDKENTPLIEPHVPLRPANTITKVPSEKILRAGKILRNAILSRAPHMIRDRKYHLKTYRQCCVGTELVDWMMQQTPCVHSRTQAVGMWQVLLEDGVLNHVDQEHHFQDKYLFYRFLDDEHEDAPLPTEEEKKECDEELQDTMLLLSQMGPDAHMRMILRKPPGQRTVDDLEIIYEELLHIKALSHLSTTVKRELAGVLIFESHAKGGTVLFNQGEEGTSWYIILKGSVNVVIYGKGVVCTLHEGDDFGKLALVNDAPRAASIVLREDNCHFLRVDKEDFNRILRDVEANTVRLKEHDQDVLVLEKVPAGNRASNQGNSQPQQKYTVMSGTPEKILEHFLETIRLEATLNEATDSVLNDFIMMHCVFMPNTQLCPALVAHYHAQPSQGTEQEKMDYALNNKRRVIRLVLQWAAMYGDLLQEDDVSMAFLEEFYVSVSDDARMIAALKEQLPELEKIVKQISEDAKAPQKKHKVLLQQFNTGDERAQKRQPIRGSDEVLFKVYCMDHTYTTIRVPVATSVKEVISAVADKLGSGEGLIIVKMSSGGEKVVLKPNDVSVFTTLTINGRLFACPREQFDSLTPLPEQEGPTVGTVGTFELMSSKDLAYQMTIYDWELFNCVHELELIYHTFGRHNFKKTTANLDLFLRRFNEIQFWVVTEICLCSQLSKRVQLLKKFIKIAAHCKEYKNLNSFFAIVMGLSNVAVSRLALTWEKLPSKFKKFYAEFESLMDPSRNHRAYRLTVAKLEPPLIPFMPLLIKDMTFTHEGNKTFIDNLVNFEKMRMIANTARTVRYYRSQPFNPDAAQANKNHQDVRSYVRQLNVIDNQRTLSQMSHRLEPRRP

[4] = target: Rap guanine nucleotide exchange factor 3 (Homo sapiens) (UniProt O95398); experiment: Counterscreen qHTS for agonist of cAMP-regulated guanine nucleotide exchange factor 3 (EPAC1) (AID 1645889); also: % of control where 0% means no effect; nearly all actives have a fitted effect of over 40% in size
How it was run: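 Measured: fluorescence of BODIPY-GDP bound to Rap1B, which falls as exchange proceeds. Conditions include 50 uM competing GDP, 5 and 30 min reads, and a later cAMP challenge for antagonist detection.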

[5] = target: Lysosomal acid glucosylceramidase (Homo sapiens) (UniProt P04062); experiment: Glucocerebrosidase-p2 (AID 348; in the data active = potency below about 10 µM; also: potency is read from the fitted curve at half-maximal effect); settings: purified GBA, blue fluorogenic substrate, 40 min
Chain of Lysosomal acid glucosylceramidase (Homo sapiens) (P04062 whole entry, looked up): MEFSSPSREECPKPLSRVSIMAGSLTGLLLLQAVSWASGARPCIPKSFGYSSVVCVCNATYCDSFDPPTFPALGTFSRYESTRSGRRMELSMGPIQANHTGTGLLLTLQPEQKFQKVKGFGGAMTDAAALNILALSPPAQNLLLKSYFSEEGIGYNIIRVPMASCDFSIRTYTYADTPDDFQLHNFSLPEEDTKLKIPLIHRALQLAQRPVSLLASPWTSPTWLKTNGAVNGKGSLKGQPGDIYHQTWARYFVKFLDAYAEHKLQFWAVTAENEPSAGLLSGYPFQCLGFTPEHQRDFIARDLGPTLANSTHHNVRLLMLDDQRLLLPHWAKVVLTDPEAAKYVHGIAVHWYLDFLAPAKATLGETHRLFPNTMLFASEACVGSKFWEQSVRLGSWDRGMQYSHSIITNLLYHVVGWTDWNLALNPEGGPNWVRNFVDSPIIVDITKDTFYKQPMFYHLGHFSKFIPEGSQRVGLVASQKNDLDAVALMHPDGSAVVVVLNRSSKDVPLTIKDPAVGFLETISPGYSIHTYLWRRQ
How it was run: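 Normal human glucocerebrosidase (0.2 nM) with blue fluorogenic substrate (80 uM final) in citrate/phosphate pH 5.9 with 10mM sodium taurocholate, 0.01% tween-20; 40 min RT, NaOH/glycine stop; fluorescence Ex 365/Em 440; AC50 from a titration from 0.6 nM upwards.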

[6] = AP1 Signaling Pathway (AID 357; active = well fitted curve in either direction with a large enough effect, not every such curve was filed as active;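 also: ME-180 reporter cells stimulated with EGF at its EC50 level; % is scaled to controls: 0 for no effect and ±100 for the full control effect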); settings: ME-180 (cervical carcinoma) AP-1-bla reporter, EGF-induced, beta-lactamase ratio, 5 h; at 7.69 µM (top of the series) unless noted
How it was run: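 First, ME-180 AP-1-bla cells were cultured overnight at 37 °C in low-serum Opti-MEM. Next, titrated compounds with EC50 EGF were incubated 5 hours. Finally, CCF4 was added for 2.5 hours and the 460/530 nm ratio recorded.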

[7] = target: Cytochrome P450 1A2 (Homo sapiens) (UniProt P05177); experiment: p450-cyp1a2 (AID 410; calls by dose curve; also: potency is read from the fitted curve at half-maximal effect)
How it was run: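 20nM CYP1A2, 100uM Luciferin-ME (=Km), 100mM KPO4; cpd 10 min RT; +NADPH regen, 60 min RT; stop/detect 20 min; luminescence. Normalized to furafylline 57 uM = full inhibition.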

[8] = NFAT Signaling Pathway (AID 444; active = well fitted curve in either direction with a large enough effect, not every such curve was filed as active;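 also: carbachol stimulus at about its EC50 of 1 µM final; % is scaled to controls: 0 for no effect and ±100 for the full control effect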); settings: Jurkat NFAT-bla M1, carbachol, beta-lactamase ratio, 5 h; at 7.69 µM (top of the series) unless noted
How it was run: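 Jurkat cells carrying an NFAT-driven β-lactamase reporter and co-transfected muscarinic M1 receptor were treated with compound plus carbachol (1 uM final, an EC50 level) for 5 h at 37 °C. CCF4 loading followed for 1 h at RT; 460/530 nm ratio gave %activity.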

[9] = target: Glucocorticoid receptor (Homo sapiens) (UniProt P04150); experiment: GR-GFP Redistribution (AID 450;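 active = compounds whose dose series gives a full or clear partial fitted curve of increased nuclear translocation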; also: potency is read from the fitted curve at half-maximal effect); settings: U2OS GR-GFP nuclear translocation, laser cytometry, 2 h
Chain of Glucocorticoid receptor (Homo sapiens) (P04150 whole entry, looked up, the tested form may be a part): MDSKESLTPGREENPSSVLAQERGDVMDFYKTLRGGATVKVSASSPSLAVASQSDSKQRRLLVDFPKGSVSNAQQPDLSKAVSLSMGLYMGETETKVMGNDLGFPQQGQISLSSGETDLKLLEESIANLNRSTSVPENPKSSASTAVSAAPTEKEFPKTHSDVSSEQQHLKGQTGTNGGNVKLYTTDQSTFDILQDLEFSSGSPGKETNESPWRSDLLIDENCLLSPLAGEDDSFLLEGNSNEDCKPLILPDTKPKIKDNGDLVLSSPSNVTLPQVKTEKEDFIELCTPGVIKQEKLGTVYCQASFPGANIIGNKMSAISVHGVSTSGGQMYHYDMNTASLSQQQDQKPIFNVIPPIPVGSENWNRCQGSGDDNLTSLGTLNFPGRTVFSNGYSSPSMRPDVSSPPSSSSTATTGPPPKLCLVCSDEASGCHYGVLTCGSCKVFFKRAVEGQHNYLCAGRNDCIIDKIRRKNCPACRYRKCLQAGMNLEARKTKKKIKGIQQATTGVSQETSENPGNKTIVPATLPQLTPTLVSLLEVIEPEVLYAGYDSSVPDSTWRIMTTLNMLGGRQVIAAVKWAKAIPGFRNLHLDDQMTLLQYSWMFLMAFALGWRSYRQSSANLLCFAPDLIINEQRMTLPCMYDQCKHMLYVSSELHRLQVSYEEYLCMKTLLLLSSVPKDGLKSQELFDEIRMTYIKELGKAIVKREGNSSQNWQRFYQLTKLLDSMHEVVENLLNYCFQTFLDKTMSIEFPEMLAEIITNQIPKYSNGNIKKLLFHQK

[10] = target: Glucocorticoid receptor (Homo sapiens) (UniProt P04150); experiment: GR-EFC Redistribution (AID 451; calls by dose curve; also: potency is read from the fitted curve at half-maximal effect); settings: CHO-K1 GR-EFC translocation, beta-gal luminescence, 2 h
How it was run: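 CHO-K1 cells stably expressing nuclear-localized β-gal enzyme acceptor and GR fused C-terminally to the enzyme donor fragment; ligand-driven nuclear translocation restores β-gal by complementation. Compounds titrated up to 46 uM final, 2 h at 37 °C; luminescence read.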

[11] = target: Mitogen-activated protein kinase 10 (Mus musculus) (UniProt Q61831); experiment: JNK3 AlphaScreen Assay (AID 530; active = well fitted curve in either direction with a large enough effect, not every such curve was filed as active;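 also: kinase came from lysate of stimulated human HepG2 cells; signal reports phosphorylation of biotinylated GST-cJun 1-79 at Ser73 with 10 µM ATP; % is scaled to controls: 0 for no effect and ±100 for the full control effect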)
How it was run: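 Biotinylated GST-cJun(1-79) served as substrate for JNK3 in HepG2 lysates stimulated with IL-1beta and TNF-alpha. ATP was 10 uM final, pH 7.6. Ser73 phosphorylation was quantified by AlphaScreen (680 nm excitation).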

[12] = target: Cytochrome P450 2C9 (Homo sapiens) (UniProt P11712); experiment: qHTS Assay for Inhibitors and Substrates of Cytochrome P450 2C9 (AID 883); also: % is scaled to controls: 0 for no effect and ±100 for the full control effect; nearly all actives have a fitted effect of over 60% in size
Chain of Cytochrome P450 2C9 (Homo sapiens) (P11712 whole entry, looked up): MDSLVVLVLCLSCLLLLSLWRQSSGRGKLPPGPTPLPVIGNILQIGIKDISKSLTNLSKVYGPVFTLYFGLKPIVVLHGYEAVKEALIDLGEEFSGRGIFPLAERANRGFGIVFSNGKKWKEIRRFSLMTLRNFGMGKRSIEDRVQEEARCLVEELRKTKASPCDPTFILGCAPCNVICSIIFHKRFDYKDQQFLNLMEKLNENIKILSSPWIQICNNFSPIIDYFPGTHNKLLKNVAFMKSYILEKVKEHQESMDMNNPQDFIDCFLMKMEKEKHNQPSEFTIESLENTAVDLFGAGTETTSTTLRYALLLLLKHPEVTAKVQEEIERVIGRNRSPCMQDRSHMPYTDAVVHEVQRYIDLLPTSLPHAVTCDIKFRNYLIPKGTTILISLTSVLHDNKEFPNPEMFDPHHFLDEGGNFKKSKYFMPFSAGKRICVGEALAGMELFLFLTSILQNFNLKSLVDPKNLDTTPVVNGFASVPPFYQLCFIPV
How it was run: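 Human CYP2C9 (10nM) hydroxylated Luciferin-H (100uM, at its KM) to luciferin in 25mM KPO4. Compound was preincubated 10 min at 37C, then NADPH regeneration started a 60 min reaction at 37C. Luminescence was read after detection reagent, normalized to 57uM sulphaphenazole.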

[13] = target: Cytochrome P450 3A4 (Homo sapiens) (UniProt P08684); experiment: qHTS Assay for Inhibitors and Substrates of Cytochrome P450 3A4 (AID 884); also: nearly all actives have a fitted effect of over 50% in size; also: potency is read from the fitted curve at half-maximal effect
Chain of Cytochrome P450 3A4 (Homo sapiens) (P08684 whole entry, looked up): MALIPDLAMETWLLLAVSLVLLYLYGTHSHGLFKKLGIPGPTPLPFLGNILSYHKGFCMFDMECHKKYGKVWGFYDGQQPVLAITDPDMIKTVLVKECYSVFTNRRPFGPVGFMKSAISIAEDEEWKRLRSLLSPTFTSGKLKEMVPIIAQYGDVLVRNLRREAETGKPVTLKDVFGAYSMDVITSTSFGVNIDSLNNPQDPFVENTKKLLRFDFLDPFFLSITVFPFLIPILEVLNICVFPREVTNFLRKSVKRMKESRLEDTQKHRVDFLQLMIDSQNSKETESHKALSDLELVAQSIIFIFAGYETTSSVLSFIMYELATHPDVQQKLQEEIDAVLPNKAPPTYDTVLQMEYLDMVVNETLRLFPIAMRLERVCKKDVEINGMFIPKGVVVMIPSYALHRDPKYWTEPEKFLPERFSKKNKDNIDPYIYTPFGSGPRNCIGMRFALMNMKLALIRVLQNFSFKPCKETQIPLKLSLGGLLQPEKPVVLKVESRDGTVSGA
How it was run: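 Luminescent readout of luciferin produced by CYP3A4 (20 nM) dealkylation of Luciferin-PPXE, 25 uM (its KM). NADPH-driven reaction ran 60 min at RT after 10 min compound preincubation; data scaled to 57 uM ketoconazole as 100% inhibition.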

[14] = target: Cytochrome P450 2D6 (Homo sapiens) (UniProt P10635); experiment: qHTS Assay for Inhibitors and Substrates of Cytochrome P450 2D6 (AID 891);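 also: luciferin methyl ether substrate demethylated by CYP2D6 with NADPH regeneration; % is scaled to controls: 0 for no effect and ±100 for the full control effect; nearly all actives have a fitted effect of over 60% in size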
How it was run: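 Luminescent read-out of luciferin formed by 5 nM human CYP2D6 demethylating 30 uM Luciferin-ME EGE (Km level) over 60 min at room temperature after NADPH regeneration addition. Data normalized to full inhibition by 1.43 uM quinidine.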

[15] = target: Cytochrome P450 2C19 (Homo sapiens) (UniProt P33261); experiment: qHTS Assay for Inhibitors and Substrates of Cytochrome P450 2C19 (AID 899); also: potency is read from the fitted curve at half-maximal effect; nearly all actives have a fitted effect of over 60% in size
How it was run: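 Human CYP2C19 (5nM) with Luciferin-H EGE at 10uM (its KM) in 50mM KPO4 was preincubated with compound for 10 min at 37C. NADPH regeneration started a 60 min 37C reaction. Luciferin was read by luminescence, normalized to 57uM ketoconazole.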

[16] = target: Ubiquitin carboxyl-terminal hydrolase 1 (Homo sapiens) (UniProt O94782); experiment: Inhibitors of USP1/UAF1: Pilot qHTS (AID 504865); also: nearly all actives have a fitted effect of over 35% in size; also: potency is read from the fitted curve at half-maximal effect
Chain of Ubiquitin carboxyl-terminal hydrolase 1 (Homo sapiens) (O94782 whole entry, looked up): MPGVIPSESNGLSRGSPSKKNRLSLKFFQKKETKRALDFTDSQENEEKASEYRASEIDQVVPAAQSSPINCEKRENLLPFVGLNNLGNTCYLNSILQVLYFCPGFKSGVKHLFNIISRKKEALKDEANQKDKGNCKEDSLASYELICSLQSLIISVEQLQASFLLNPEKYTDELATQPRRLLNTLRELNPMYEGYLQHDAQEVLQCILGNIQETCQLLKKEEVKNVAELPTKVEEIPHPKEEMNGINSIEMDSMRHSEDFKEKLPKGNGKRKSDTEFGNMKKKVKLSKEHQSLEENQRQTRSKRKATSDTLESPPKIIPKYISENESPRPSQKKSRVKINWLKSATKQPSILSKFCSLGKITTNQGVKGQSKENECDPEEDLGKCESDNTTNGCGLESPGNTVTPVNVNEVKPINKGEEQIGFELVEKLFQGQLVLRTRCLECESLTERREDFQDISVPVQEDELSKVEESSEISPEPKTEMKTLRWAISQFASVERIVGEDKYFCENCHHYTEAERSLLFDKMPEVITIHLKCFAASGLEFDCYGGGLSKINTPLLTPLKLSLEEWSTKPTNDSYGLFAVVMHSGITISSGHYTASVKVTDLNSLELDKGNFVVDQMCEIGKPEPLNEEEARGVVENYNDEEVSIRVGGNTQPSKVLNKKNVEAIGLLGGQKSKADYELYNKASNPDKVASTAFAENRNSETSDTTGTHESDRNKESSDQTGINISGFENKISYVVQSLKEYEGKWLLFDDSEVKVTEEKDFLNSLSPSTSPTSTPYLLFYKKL
How it was run: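 Enzyme-free wells gave the negative control, while test wells held 1nM USP1/UAF1 preincubated with compound for 15 min at room temperature. Ub-Rho at 150nM final started the reaction, and fluorescence at 480/540 nm was recorded kinetically.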

[17] = Stat Signaling Pathway (AID 446; active = well fitted curve in either direction with a large enough effect, not every such curve was filed as active;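 also: ME-180 cervical cancer cells given 40 pM IL-6 alongside compound; SIE-controlled beta-lactamase reporter measured as 460/530 nm FRET emission ratio; % is scaled to controls: 0 for no effect and ±100 for the full control effect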)
How it was run: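 Compound effects on IL-6-induced STAT reporter activity were measured in ME-180 cells. After overnight culture, cells were co-treated with 40 pM IL-6 for 5 hrs before beta-lactamase substrate loading at room temperature.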

[18] = target: 3',5'-cyclic-AMP phosphodiesterase 4B (Homo sapiens) (UniProt Q07343); experiment: qHTS Assay for Inhibitors of PDE-IV (AID 607; active = well fitted activation curve with a large enough effect in the main read-out, with a control signal flat, not every such curve was filed as active; also: % of control where 0% means no effect)
How it was run: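 ACTOne HEK293 cells carry a modified cAMP-gated CNG channel and express endogenous PDE4; plated 1000 cells/well, compounds up to 22.9 uM final. Membrane-potential dye fluorescence (ex 535/em 590) was read; parental cells received 10 uM forskolin + 100 uM RO 20-1724.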

[19] = Confirmation and Secondary Assay for Modulators of Hemoglobin Beta Chain Splicing at IVS2 654 locus (AID 910);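 also: per-well total GFP intensity by laser scanning cytometry after 2-day treatment; % of control where 0% means no effect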
How it was run: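 HeLa cells stably carrying EGFP interrupted by mutant beta-globin IVS2-654 intron (CMV-driven) were treated with compound for 2 days at 37C; corrected splicing was scored as total peak GFP intensity per well (488 nm excitation, 500-520 nm emission).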

[20] = Confirmation and Secondary Assay for Modulators of Hemoglobin Beta Chain Splicing at IVS2 705 locus (AID 930);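 also: HeLa cells stably expressing the EGFP-705 splicing reporter; GFP fluorescence per well restored by corrected splicing of the IVS2-705 intron in EGFP; % of control where 0% means no effect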
How it was run: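 Per-well GFP, captured at 1 x 8 µm resolution with 488 nm excitation, served as the read-out for HeLa EGFP-705 cells incubated 2 days with test compound versus DMSO.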

[21] = target: DNA dC->dU-editing enzyme APOBEC-3G (Homo sapiens) (UniProt Q9HC16); experiment: qHTS for inhibitors of Vif-A3G interactions: Validation (AID 588379); also: 0% is about no effect
How it was run: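 Yellow fluorescence (Ex 488, Em 500-530) of Vif-coexpressing HeLa A3G-eYFP cells, scanned by Acumen cytometer, reports blocked A3G degradation. Cells plated at 700/well overnight at 37 deg C before compound addition, then a further overnight compound incubation at 37 deg C.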

C[C@@H]1CN([C@@H](C)CO)C(=O)Cc2cc(NC(=O)C3CCCCC3)ccc2O[C@H]1CN(C)S(=O)(=O)c1ccccc1
inactive: Potency [1] | Potency [2] | Potency [3] | Potency [4]

CCOC(=O)C(Cc1ccc(Cl)cc1Cl)c1ccno1 (stereo not given)
inactive: Potency [1] | Potency [2] | Potency [3] | Potency [4]

Cc1ccccc1-c1ccc2ncnc(N3CCOCC3)c2c1
active: Potency [7] 1.26 µM | Potency [15] 1.58 µM
inactive: Potency [5] > 11.4 µM | activity change, negative = inhibition [6] -27.7% | activity change, negative = inhibition [8] 20.5% | Potency [9] > 46 µM | Potency [10] > 46 µM | Potency [11] | activity change, negative = inhibition [12] -24.2% [at 2.29 µM] | Potency [13] | Potency [14] | Potency [16]

COc1ncc2nc(-c3ccccc3)c(=O)n(Cc3cccs3)c2n1
inactive: Potency [5] > 11.4 µM | activity change, negative = inhibition [6] 3.51% | activity change, negative = inhibition [8] -14.6% | outcome [17] | Potency [9] > 9.22 µM | Potency [10] > 46 µM | Potency [11] | Potency [18]

COc1cc(C)c2c(=O)cc(-c3ccccc3)oc2c1
active: Potency [13] 12.6 µM
inactive: Potency [19] | Potency [20]

CC(=O)Oc1c2c(c3c(c1CC=C(C)C)O[C@@]14C(=CC5CC1C(C)(C)OC4(C/C=C(\C)C(=O)O)C5=O)C3=O)OC(C)(CCC=C(C)C)C=C2 (stereo not given in full)
inactive: Potency [19] | Potency [20]
active: Potency [16] 31.6 µM

COc1ccc(C2OCC3(COC(C)=O)C(C)C=C(C)C2C3C)cc1 (stereo not given)
inactive: outcome [21]
